The list is not random: actives were taken first. Their share in the collection is about 7.1%.
SW480 rerep = A quantitative high throughput screen for small molecules that induce DNA re-replication in SW480 colon adenocarcinoma cells | SW480 DNA re-replication, Hoechst DNA content imaging, 48 h | Potency, µM (doses to about 46.1 µM), hits mostly activators | 1.8% of 340,000 active | AID 624297, 2012; further: nearly all actives have a fitted effect of over 55% in size
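250 cells/well; 23 nL cpd via pin tool; 48 hr, 37 C, 5% CO2; Hoechst 40 min; imager read of total nuclear intensity, ex 405/em 500-530 nm.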
MCF10A rerep = A quantitative high throughput screen for small molecules that induce DNA re-replication in MCF 10a normal breast cells. Potency, µM (series often up to 46.1 µM), hits mostly activators. MCF 10A DNA re-replication, Hoechst nuclear intensity, 48 h. 2.9% of 350,000 active; further: nearly all actives have a fitted effect of over 50% in size
ATXN2 expr inh = Primary qHTS for Inhibitors of ATXN expression; 0.72% of 360,000 active; Potency, µM (top dose mostly 57 µM), hits mostly inhibitors; HEK-293 ATXN2-luciferase reporter, luminescence, 24 h; further: nearly all actives have a fitted effect of over 55% in size
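qHTS (up to 57 uM final) was run with 24 h compound exposure of reporter cells at 37 °C. Each well was multiplexed: SteadyGlo luminescence measured ATXN2-luciferase expression after a fluorogenic Gly-Phe-AFC viability readout (25 uM final).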
ATXN viability = Viability Counterscreen for Primary qHTS for Inhibitors of ATXN expression | Potency, µM (highest dose often 56.7 µM), hits mostly cytotoxic | AID 651635, 2014 | S2 cells (HEK-293 line with an ATXN2-luciferase reporter) viability, CellTiter-Fluor protease fluorescence, 24 h | 0.49% of 400,000 active; further: nearly all actives have a fitted effect of over 40% in size
IL1B secr inh = qHTS for Inhibitors of Inflammasome Signaling: IL-1-beta AlphaLISA Primary Screen. THP-1 LPS/ATP IL-1B secretion, AlphaLISA, 16 h; active compounds read low. activity change, % at 57.5 µM. 4.7% of 360,000 active. AID 743279, 2014; in the data active means activity change below about -50%; inconclusive means mostly about -30% to -49%
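THP-1 cells pretreated 1 hr with compounds (up to 57.5 uM final), then stimulated with LPS (250 ng/mL final) plus ATP (1.25 mM final); secreted IL-1B measured by AlphaLISA after 16 hr, decreased signal indicating inhibition.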
PINK1 expr mod = A Quantitative High throughput Screen to Identify Chemical Modulators of PINK1 Expression | Potency, µM (highest dose often 76.6 µM), hits mostly activators | 0.2% of 410,000 active | PINK1 immunofluorescence, high-content cytometry, 24 h; active means well fitted activation curve with a large enough effect; inconclusive means small, poorly fitted or top-dose-only effect; cell line not stated here; further: nearly all actives have a fitted effect of over 65% in size
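Fluorescence from anti-PINK1 antibody, together with nuclear and cell stains, was scanned on a laser-scanning cytometer. Before staining, stable-line cells were incubated 24 hours with compounds at 5 concentrations; primary antibody 12 h at 10 degrees C.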
Hits are given with their value; - = inactive; ? = inconclusive; . = no result shown; [ ] = another dose, or the depositor's remark. Unless noted, the call rests on the fitted dose curve; in most records, active means well fitted curve in the direction sought with a large enough effect; inconclusive means small, poorly fitted or top-dose-only effect, or another doubt; inactive means no such curve, though single readings can be large; an effect the other way counts as inactive or inconclusive.

SMILES	SW480 rerep	MCF10A rerep	ATXN2 expr inh	ATXN viability	IL1B secr inh	PINK1 expr mod
COC(=O)CCCn1cc(CN2CC(N3CCCC3)CS2(=O)=O)nn1 (centres undefined)	.	.	-	-	-	-
O=C(NC(=S)NNC(=O)c1cnccn1)c1ccc(Cl)cc1	-	-	?	?	-	-
O=C(NCc1ccccc1Cl)C(=O)NCC(c1cccs1)S(=O)(=O)c1ccccc1 (centres undefined)	.	.	-	-	.	-
O=C(O)CCN1CC2([N+](=O)[O-])CC=C(OCCO)C([N+](=O)[O-])(C1)C2 (centres undefined)	3.7µM	-	-	-	-	-
Cc1cc(C)cc(-n2c3ccc(NC(=O)Cc4cccc5ccccc45)cc3c(=O)n2C)c1	.	.	-	0.56µM	-	-
C=CS(=O)(=O)N(Cc1ccccc1Br)[C@H](CO)Cc1ccccc1	?	16.4µM	15.8µM	12.6µM	-108.2	-
COc1ccccc1C(=O)Nc1cccc(OCc2cc(=O)n3c(C)csc3n2)c1	.	.	-	-	.	-
CC1=C(C(=O)N2CCCCCC2)CC(CC(=O)NC2CCCC2)C(=O)N1Cc1ccccc1 (centres undefined)	.	.	-	-	-	-
O=C(c1cnn2c(-c3ccccc3)cc(-c3ccccc3)nc12)N1CCN(Cc2ccccc2)CC1	18.4µM	?	-	-	-	-
CC(C)(C)C(c1nc2ccccc2[nH]1)n1c(-c2ccsc2)nc2ccccc21 (centres undefined)	.	.	.	.	-53	.
COC(=O)CNC(=O)c1cc(-c2ccncc2)nc2c(C)c(Cl)ccc12	-	-	-	-	-99.7	-
COc1ccccc1NC(=O)C1=C(C)Nc2nnnn2C1c1ccccc1OC (centres undefined)	-	-	-	-	-	-
O=C(CCl)N(CCCNC(=O)C(F)(F)F)c1ccc([N+](=O)[O-])cc1	?	?	-	?	-101	-
Cc1cc(C)c(C#N)c(SCC(=O)Nc2ccccc2C)n1	-	-	-	-	-	-
COc1cc(-c2noc(C)c2C#Cc2ccccn2)cc(OC)c1OC	3.7µM	?	-	?	-	-
O=C(NCc1nc(-c2ccc(C(F)(F)F)cc2)no1)Nc1ccc(F)cc1F	-	-	-	-	-	-
O=C1CCCc2c1nc(-c1ccc(F)cc1)n2O	-	-	-	-	-	-
CCNC(=O)c1nn(-c2ccccc2C)nc1CO	.	.	.	.	.	-
Cc1cc(CNC(=O)c2cnn(-c3ncc4c(n3)-c3ccccc3CCC4)c2C2CC2)on1	.	.	.	-	.	-
Cc1ccc(S(=O)(=O)N2C[C@H]3N(C(=O)OC(C)C)N(C(=O)OC(C)C)C[C@H](OC(=O)Nc4cccs4)[C@@]3(O)C2)cc1	.	.	-	?	-80	-
CC[C@H](C=C[C@@H](C)[C@H]1CC[C@H]2[C@@H]3CC=C4C[C@@H](O)CC[C@]4(C)[C@@H]3CC[C@]12C)C(C)C	.	.	-	.	.	.
O=C(NN1C(=O)/C(=C\c2cccnc2)SC1=S)C(c1ccccc1)c1ccccc1	-	14.6µM	-	-	-	-
COC(C(=O)C(O)C(C)O)C1Cc2cc3cc(OC4CC(OC5CC(O)C(O)C(C)O5)C(O)C(C)O4)c(C)c(O)c3c(O)c2C(=O)C1OC1CC(OC2CC(OC3CC(O)C(OC)C(C)O3)C(O)C(C)O2)C(O)C(C)O1 (centres undefined)	-	-	10µM	?	-89	-
COc1cc(CN(C(=O)Nc2cccc(Cl)c2)c2ccccn2)cc(OC)c1OC	.	.	-	-	.	-
CCOC(=O)C1CCN(CC(C)(C)NS(=O)(=O)c2ccc(Cl)cc2)CC1	-	14.6µM	-	-	-	-
O=C(OC1C2CCC1C1CN(CCc3ccccc3)CC12)c1ccccc1 (centres undefined)	?	-	-	.	-67	-
CCc1ccc(Nc2cc(=O)n(C3CCCCC3)c(=O)[nH]2)cc1	?	-	-	-	-	28.2µM
C[C@@H]1CN(Cc2ccc3c(c2)CN(Cc2cccc4cccnc24)CCO3)C[C@H](C)O1	.	.	.	-	.	-
CCC(C)NC(=O)c1ccc2c(c1)sc1nc(-c3ccc(OC)cc3)cn12 (centres undefined)	.	.	.	.	.	-

Compound activity (PubChem)
